Source: PubChem BioAssay (NCI)
About 83,000 compounds went through this panel and 20% of them were active in at least one assay; those are over-represented in the sample as a whole.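 Activity criterion: percent growth below 10, measured after cells in 96-well plates were exposed to a single compound concentration for 48 hours.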 Unmarked numbers belong to inactive results. The source made the active and inactive calls.

Tested on: MDA-MB-435 melanoma
Experiment: NCI-60 one-dose screen, 48 h (100 = growth as untreated, 0 = no growth, -100 = all killed)
Settings: 10 µM unless noted
Description: Growth inhibition of the MDA-MB-435 human Melanoma tumor cell line is measured as a screen for anti-cancer activity. Cells are grown in 96 well plates and exposed to the test compound for 48 hours. Compounds are tested at a single concentration, which is 10^-5 M for most compounds. The reported endpoint is percent growth (GI% or GIPRCNT), where numbers from 0 - 100% represent growth inhibition, and numbers from -100% - 0 represent cell death. For example, a value of 40 represents 60% growth inhibition. A value of 0 means no net growth occurred over the course of the experiment. A value of -40 indicates 40% of cells at the beginning of the experiment died by the end of the experiment. A value of -100 means all cells are dead at the end of the experiment.
NCI-60 Human Tumor Cell Lines Screen was performed using the standard one-dose NCI protocol, which is described in more detail at https://dtp.cancer.gov/discovery_development/nci-60/default.htm.
Compounds with GIPRCNT values below 10 were considered active. Activity score was based on GIPRCNT using the following formula: […]
Score is 0 for GIPRCNT values of 100 or above, 50 for GIPRCNT values of 0, and 100 for GIPRCNT values of -100.

SMILES | growth
CC[C@@](C)(NC(=O)C(C)(C)NC(=O)[C@@H](NC(=O)[C@@H]1CCCN1C(=O)C(C)(C)NC(=O)[C@H](CC(C)C)NC(=O)CNC(=O)C(C)(C)NC(=O)[C@@H](NC(=O)C(C)(C)NC(=O)[C@H](CCC(N)=O)NC(=O)[C@H](C)NC(=O)C(C)(C)NC(=O)[C@H](C)NC(=O)C(C)(C)NC(=O)[C@H](C)NC(=O)C(C)(C)NC(C)=O)C(C)C)C(C)C)C(=O)N[C@@H](CCC(N)=O)C(=O)N[C@@H](CCC(N)=O)C(=O)N[C@H](CO)CC1CCCCC1 | 12.4% [5 µM]
Cc1ccc(-c2nnc3sc(C4=Cc5ccccc5OC=C4)nn23)cc1 | 93.7%
CN(C)C(=O)c1ccccc1-n1cnc2ccccc2c1=O | 95%
COc1cc(O)c2c(c1)/C=C/C[C@H](O)[C@H](O)C(=O)/C=C\C[C@H](C)OC2=O | -15.4% (active)
CS(=O)c1nccc(-c2c(-c3ccc(F)c(OCc4ccccc4)c3)nc3sccn23)n1 (stereo not given) | 104%
COc1ccc(-c2cc(-c3ccc(Cl)cc3)nc3nc(N)nn23)cc1 | 102%
COc1ccc2c(C3=C(c4cn(C)c5ccccc45)C(=O)NC3=O)coc2c1 | 6.58% (active)
Oc1ccc(CSc2nnc(-c3cnccn3)o2)c2cccnc12 | 13.1%
CN(c1ccc(F)cc1)S(=O)(=O)c1ccc(-c2cnc(C3CC3)o2)cc1 | -26.2% (active)
O=S(=O)(NC1CC2CCC1C2)c1ccc2c(c1)C(=NO)c1cc(S(=O)(=O)NC3CC4CCC3C4)ccc1-2 (stereo not given) | 27.1%
Cn1cc(-c2nnc(N)nc2-c2cn(C)c3ccc(F)cc23)c2cc(F)ccc21 | 101%
O=C(NCCCNc1cc(-c2cn(-c3ccccc3)nc2-c2cccc(O)c2)ccn1)Nc1cc(C(F)(F)F)cc(C(F)(F)F)c1 | 75.3%
COc1ccc(Cn2cc3c(c2-c2cc(OC)c(OC)c(OC)c2)CCCc2cnoc2-3)cc1 | -48.2% (active)
COc1ccc(Cn2cc3c(c2-c2ccccc2)CCCc2cnoc2-3)cc1[N+](=O)[O-] | 1.77% (active)
COc1ccc(OC)c(NC2=C(Cl)C(=O)C(C)=C(C)C2=O)c1 | 106%
CN(C)c1ccc(/C=N/Nc2nc(N/N=C/c3ccc(N(C)C)cc3)nc(N3CCOCC3)n2)cc1 | 104%
C/C(=C(/C)C1CC1CCN(C(=O)c1ccc([N+](=O)[O-])cc1)S(=O)(=O)c1ccc(C)cc1)C1CCCCC1 (stereo not given) | 99.4%
Cn1nc(Nc2ccccc2)c(C(=O)NN)c1N | 105%
N#C/C(=C\c1ccc(N2CCCCC2)cc1)C(=O)Nc1sc2c(c1C#N)CCC2 | 90%
Nc1nc(N)c2c(n1)NC(c1ccccc1)CC(c1ccc(Nc3nc(NCCO)nc(Nc4ccc(Cl)cc4)n3)cc1)=N2 (stereo not given) | 41.8%

SMILES | growth
C=C(C)C(=O)O[C@H]1C[C@@]2(C)OC(=CC2=O)/C(CO)=C\[C@H]2OC(=O)C(=C)[C@H]12 | -71% (active)
CCc1ccc(NC(=O)N[C@@H](Cc2cccc(F)c2)C(=O)N[C@@H]2C(=O)N3CCC[C@H]3C(=O)N3CCCC[C@H]3C(=O)N[C@@H](CO)C(=O)N3C[C@H](C)C[C@H]3C(=O)O[C@H]2C)c(F)c1 | 20.3%
Brc1cccc(/C=N/Nc2nc(N/N=C/c3cccc(Br)c3)nc(N3CCOCC3)n2)c1 | 33.4%
Cn1c2ccccc2c2c3c(c4c5ccc(Br)cc5oc4c21)C(=O)N(O)C3=O | 88.5%
CCN1C(=O)N(CC)C2SC(N/N=C/c3ccc(OC)cc3)=NC21 (stereo not given) | 0.665% (active)
O=S(=O)(Nc1ccc(-n2cnc3cc(-c4ccc(O)cc4)ccc32)cc1)C1CC1 | 87.7%
C=CCn1c(SCC(=O)Nc2cccc(C(=O)/C=C/c3ccc(Br)cc3)c2)nc2ccccc2c1=O | 86.9%
CCOC(=O)c1c(Nc2ccccc2)nn2c(-c3ccc(OC)c(OC)c3)ccnc12 | 69.6%
Nc1ccc(-c2nnc(SCc3ccc(O)c4ncccc34)n2-c2ccccc2)cc1 | 14.8%
COc1cc2c3c(n(CCCNCC4CC4)c(=O)c2cc1OC)-c1cc2c(cc1C3=O)OCO2 | 65%
CC1CCN(S(=O)(=O)c2ncsc2-c2ccccc2)CC1 | 95.5%
CCOC(=O)c1c(NC(=O)c2ccc(F)cc2F)sc2c1CCC(=O)C2 | 98.9%
NS(=O)(=O)c1ccc(Nc2nc(N/N=C/c3ccc(F)cc3)nc(Nc3ccccc3)n2)cc1 | 53.5%
O=C(N/N=C\c1ccc(Cl)cc1)c1ccc2nc(-c3ccc(Br)cc3)[nH]c2c1 | 3.54% (active)
COc1ccc(-c2nc3cc(Cl)c(Cl)cc3n2CC(=O)N=Nc2c(O)[nH]c3ccc(Cl)cc23)cc1 | 16.9%
COc1ccc(NC(=O)[C@H](C)NC(=O)OC(C)(C)C)cc1C(=O)Nc1cccc(-c2cc(=O)c3c(OC)c(OC)c(OC)cc3o2)c1 | 7.35% (active)
N#C/C(=C\c1ccc2ccccc2c1)C(=O)Nc1sc2c(c1C#N)CCC2 | 107%
O=C1Nc2ccc(Cl)cc2/C1=C/c1ccc(OCc2ccc(Br)cc2F)cc1 | 104%
O=C(Cn1cc(CN2C(=O)c3ccc([N+](=O)[O-])cc3C2=O)nn1)Nc1ccc(F)cc1Cl | 101%
COc1ccc(N2C(=O)c3cc(OC)c(OC)cc3NC2SCc2ccccc2)cc1 (stereo not given) | 107%
